Screening results deposited in PubChem BioAssay by National Center for Advancing Translational Sciences (NCATS).
HT1080 IDH1KD tx: kills HT-1080 cells with IDH1 knockdown; AID 686971; 360,000 compounds, 2% hits; HT-1080 IDH1 knockdown viability, ATP luminescence, 48 h; Potency, µM (titrated, usually from 46.1 µM), for inactives: top-dose activity, negative = toxicity, actives largely listed as cytotoxic;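 also: 0% = DMSO wells and -100% = cell-free medium wells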
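CellTiter-Glo luminescence after 48 h compound exposure at 37 degrees C of IDH1-knockdown HT-1080 cells in 5% FBS RPMI. %Activity scaled between DMSO wells and cell-free media wells, with curves fitted and assigned curve classes.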
HepG2 tox-1: HepG2 cytotoxicity, counter-screen for TGF-b inhibitors; Potency, µM (top dose mostly 46.1 µM), without a hit: at the highest dose activity change, negative = cytotoxicity, actives largely listed as cytotoxic; 410,000 compounds, 0.76% hits; AID 588856; HepG2 CAGA-GFP viability, ATP luminescence, 18 h
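HepG2 CAGA-GFP cells (1000/well, DMEM with 1% FBS) received compound, then TGF-beta at 500 pg/mL final, and were incubated 18 hours at 37 degrees C. Viability was read by CellTiter-Glo luminescence. Media-only wells were set as complete cell-killing and DMSO as no toxicity.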
KB-V1 MDR tox: kills drug-selected multidrug resistant KB-V1 cells | Potency, µM (doses to about 46.1 µM), hits mostly cytotoxic | 400,000 compounds, 3.4% hits | KB-V1 MDR cells viability, CellTiter-Glo, 72 h; also: % is scaled to controls: 0 for no effect and ±100 for the full control effect; nearly all actives have a fitted effect of over 60% in size
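Drug-selected KB-V1 cells, grown in DMEM lacking phenol red with 10% FBS, receive compound titrations; after three days at 37 degrees C, surviving cell ATP is quantified by CellTiter-Glo luminescence and responses normalized and curve-fitted.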
HT1080NT lethal: kills 2HG-producing HT-1080-NT fibrosarcoma cells; HT-1080-NT fibrosarcoma viability, CellTiter-Glo ATP luminescence, 48 h; Potency, µM (titrated, usually from 46.1 µM), for the others: at the highest dose activity, negative = less viability, actives largely listed as cytotoxic; 360,000 compounds, 1.6% hits; AID 686970;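 also: NT is the 2HG producing partner of a matched IDH1 knockdown line; 0% = DMSO-treated cells and -100% = media-only wells without cells; nearly all actives have a fitted effect of over 55% in size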
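Toxicity toward the 2HG-producing NT line was scored as %Activity, normalised to DMSO and no-cell wells, from CellTiter-Glo luminescence after 48 hours' treatment.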
KB-3-1 tox: kills parental KB-3-1 adenocarcinoma cells; 400,000 compounds, 1.4% hits; KB-3-1 viability, CellTiter-Glo ATP luminescence, 72 h; Potency, µM (doses to about 46.1 µM), usual class: cytotoxic; also: % is scaled to controls: 0 for no effect and ±100 for the full control effect; nearly all actives have a fitted effect of over 60% in size
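Here the drug-naive KB-3-1 line serves as comparator for MDR sub-line selectivity; cells received compound titrations, 72 h at 37 °C, then CellTiter-Glo readout.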
TGFb SMAD3 inh: TGF-b pathway inhibition. HepG2 CAGA-GFP TGF-b/SMAD3 reporter, GFP fluorescence, 18 h; TGF-beta stimulated, 500 pg/mL final. Potency, µM (doses to about 46.1 µM), for inactives: at the highest dose activity, negative = inhibition, actives largely listed as inhibitors. 410,000 compounds, 1.2% hits; also: % is scaled to controls: 0 for no effect and ±100 for the full control effect; nearly all actives have a fitted effect of over 65% in size
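HEPG2 CAGA-GFP reporter cells (1000/well, DMEM with 1% FBS) received compounds, then recombinant TGF-beta at 500 pg/mL final for 18 hours at 37 degrees C. Per-cell GFP summed per well was normalised to unstimulated and stimulated DMSO controls before curve fitting.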
TGFb CAGA inh: confirmation of TGF-b signaling inhibitors in HepG2 reporter cells | 1,600 compounds, 63% hits | shares compounds with TGFb SMAD3 inh | Potency, µM (series often up to 46.1 µM), for inactives: at the highest dose activity, negative = inhibition, actives largely listed as inhibitors | HepG2 CAGA-GFP TGF-b reporter, GFP fluorescence, 18 h; cells stimulated with TGF-beta, 500 pg/mL; also: % is scaled to controls: 0 for no effect and ±100 for the full control effect; nearly all actives have a fitted effect of over 65% in size
HepG2 tox-2: counter-screen for TGF-b inhibitors: cytotoxicity in HepG2 cells. shares compounds with TGFb SMAD3 inh. HepG2 CAGA-GFP viability, ATP luminescence, 18 h; cells stimulated with TGF-beta, 500 pg/mL. Potency, µM (top dose mostly 46.1 µM), inactives show top-dose activity, negative = cytotoxicity, usual class: inhibitors. 1,600 compounds, 27% hits. AID 720535; also: % is scaled to controls: 0 for no effect and ±100 for the full control effect; nearly all actives have a fitted effect of over 70% in size
TGFb CCL64 inh: orthogonal confirmation of TGF-b inhibitors in CCL64 cells; shares compounds with TGFb SMAD3 inh; CCL64 CAGA-GFP reporter, TGF-b stimulated, GFP fluorescence, 18 h; Potency, µM (series often up to 46.1 µM), inactives show at the top dose activity, negative = inhibition, most hits filed as inhibitors; 1,600 compounds, 41% hits; AID 720536; also: nearly all actives have a fitted effect of over 65% in size
COP TGFb inh: validation of TGF-b inhibitors in HepG2 COP promoter reporter. Potency, µM (series often up to 46.1 µM), for inactives: at the highest dose activity, negative = inhibition, most hits filed as inhibitors. HepG2 COP-GFP TGF-b reporter, GFP fluorescence, 18 h; cells stimulated by added recombinant TGF-beta. shares compounds with TGFb SMAD3 inh. 1,600 compounds, 3% hits. AID 720537; also: nearly all actives have a fitted effect of over 70% in size
The depositor's hits bear a star; ! = a repeat was not active. The list is not random: actives were taken first. Their share in the collection is about 6.6%. Calls follow the shape of the dose curve; as a rule, active = well fitted curve in the direction sought with a large enough effect; inconclusive = small, poorly fitted or top-dose-only effect, or another doubt; inactive = no such curve, though single readings can be large; an effect the other way counts as inactive or inconclusive. Potency is read from the fitted curve at half-maximal effect.

Screening COC(=O)C1=C(c2ccc3ccccc3c2)C[C@@H]2CC[C@H]1N2C(=O)N1CCOCC1 returned HT1080 IDH1KD tx -18%, HepG2 tox-1 -29%, KB-V1 MDR tox inactive, HT1080NT lethal -10%, KB-3-1 tox inactive, TGFb SMAD3 inh 13µM*, TGFb CAGA inh inconclusive, HepG2 tox-2 -5%, TGFb CCL64 inh 5% and COP TGFb inh 1%.
Cc1ccc(N2C(=O)NC(=O)/C(=C\C=C\c3ccco3)C2=O)cc1C was read as HT1080 IDH1KD tx -22%, HepG2 tox-1 -5%, KB-V1 MDR tox inconclusive, HT1080NT lethal -16%, KB-3-1 tox inconclusive, TGFb SMAD3 inh 13µM*, TGFb CAGA inh 2.6µM*, HepG2 tox-2 2.9µM*, TGFb CCL64 inh 4.6µM* and COP TGFb inh inconclusive.
`COc1ccc2c(c1O)-c1c(OC)c(OC)cc3c1[C@H](C2)N(C)CC3` gave HT1080 IDH1KD tx 17%, HepG2 tox-1 -16%, KB-V1 MDR tox inactive, HT1080NT lethal inconclusive, KB-3-1 tox inactive and TGFb SMAD3 inh -8%.
For CCN(C[C@H]1N[C@@](C)(C(=O)OC)[C@H]2C(=O)N(Cc3ccccc3)C(=O)[C@@H]12)S(=O)(=O)c1ccc(C(C)(C)C)cc1 the results were HT1080 IDH1KD tx -5%, HepG2 tox-1 -5%, KB-V1 MDR tox inactive, HT1080NT lethal -12%, KB-3-1 tox inactive and TGFb SMAD3 inh inconclusive.
O=C1c2ccccc2C(=O)N1SC1CCCCC1 was read as HT1080 IDH1KD tx -2%, HepG2 tox-1 -36%, KB-V1 MDR tox inactive, HT1080NT lethal -15%, KB-3-1 tox inactive and TGFb SMAD3 inh 3%.
`C=Cc1cc(OC)c2c(c1)c(=O)oc1c2cc(OC)c2c(O)ccc(C3OC(C)C(O)C(C)(O)C3O)c21` (stereo unspecified) gave HT1080 IDH1KD tx 1.5µM*, HepG2 tox-1 24%, KB-V1 MDR tox 18µM*, HT1080NT lethal 9.2µM*, KB-3-1 tox inconclusive, TGFb SMAD3 inh 1.4µM*, TGFb CAGA inh 0.92µM*, HepG2 tox-2 1.2µM*, TGFb CCL64 inh 2.1µM* and COP TGFb inh 7%.
Screening CCOC(=O)C1(c2ccccc2)CCN(CCC(=O)Nc2ccc(OC)cc2)CC1 returned HT1080 IDH1KD tx -9%, HepG2 tox-1 -20%, KB-V1 MDR tox inactive, HT1080NT lethal -12%, KB-3-1 tox inactive and TGFb SMAD3 inh -8%.
For COC(=O)C1=C(c2ccc(-c3ccccc3)c(F)c2)C[C@@H]2CC[C@H]1N2C(=O)N1CCC(C)CC1 the results were HT1080 IDH1KD tx inconclusive, HepG2 tox-1 0%, KB-V1 MDR tox inconclusive, HT1080NT lethal inconclusive, KB-3-1 tox inconclusive, TGFb SMAD3 inh 4.5µM*, TGFb CAGA inh 7.3µM*, HepG2 tox-2 inconclusive, TGFb CCL64 inh 9.2µM* and COP TGFb inh 18%.
For COc1ccc2[nH]c3c(c2c1)CCN1C(=O)C(CC(=O)NCc2cccc(C(F)(F)F)c2)C[C@H](C(=O)N2CCCCC2)[C@@]31C (stereo partly specified) the results were HT1080 IDH1KD tx -16%, HepG2 tox-1 2%, KB-V1 MDR tox inactive, HT1080NT lethal -4%, KB-3-1 tox inactive, TGFb SMAD3 inh 10µM*, TGFb CAGA inh 8.2µM*, HepG2 tox-2 -17%, TGFb CCL64 inh 4.6µM* and COP TGFb inh 3%.
`CCC1CN2CCc3cc(OC)c(OC)cc3C2CC1CC1NCCc2c1[nH]c1ccc(O)cc21` (stereo unspecified) gave HT1080 IDH1KD tx 0.18µM*, HepG2 tox-1 -9%, KB-V1 MDR tox inactive, HT1080NT lethal 0.41µM*, KB-3-1 tox 0.41µM*, TGFb SMAD3 inh 0.089µM*, TGFb CAGA inh 0.018µM*, HepG2 tox-2 1µM*, TGFb CCL64 inh 0.037µM* and COP TGFb inh 52%.
`Cc1cccc(OCC(=O)N2CCN(Cc3cc(=O)n4nc(-c5ccccc5Cl)sc4n3)CC2)c1` gave HepG2 tox-1 -1%, KB-V1 MDR tox inactive, KB-3-1 tox inactive and TGFb SMAD3 inh -10%.
`NC(=O)c1c(Br)n(C2OC(CO)C(O)C2O)c2ncnc(N)c12` (stereo unspecified) gave HT1080 IDH1KD tx 7.3µM*, HepG2 tox-1 -18%, KB-V1 MDR tox 9.2µM*, HT1080NT lethal inconclusive, KB-3-1 tox 4.1µM*, TGFb SMAD3 inh 1.4µM*, TGFb CAGA inh 2.1µM*, HepG2 tox-2 inconclusive, TGFb CCL64 inh inconclusive and COP TGFb inh 20%.
c1ccc(Cn2ccnc2)cc1 was read as HT1080 IDH1KD tx 1%, HepG2 tox-1 -22%, KB-V1 MDR tox inactive, HT1080NT lethal -4%, KB-3-1 tox inactive and TGFb SMAD3 inh -13%.
CC1CC(C)(O)CC(C(O)CC2CC(=O)NC(=O)C2)C1=O (stereo unspecified) was read as HT1080 IDH1KD tx 0.16µM*, HepG2 tox-1 -3%, KB-V1 MDR tox 6.5µM*, HT1080NT lethal inconclusive, KB-3-1 tox 0.92µM*, TGFb SMAD3 inh 0.32µM*, TGFb CAGA inh 0.13µM*, HepG2 tox-2 inconclusive, TGFb CCL64 inh 0.26µM* and COP TGFb inh 35%.
